Data: PubChem BioAssay
Calls of active or inactive are those of the source.

Tests used:
[1] = system: PRMT1 (protein arginine N-methyltransferase 1); assay: PRMT1 binders on small-molecule microarrays, primary screen, biochemical, small-molecule microarray, 635 nm fluorescence (AID 1088); conditions: small-molecule microarray binding, higher = more signal;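 note: binding of Prmt1 protein to compounds spotted on small-molecule microarray slides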
[2] = yeast growth modulation, basal conditions, primary screen, YJM789 clinical isolate, OD600, 24 h (AID 1089);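 note: growth of clinical yeast isolate S. cerevisiae YJM 789 seeded 1000 cells per well; test concentration not given here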; conditions: S. cerevisiae YJM789 growth, higher = more signal, called active from +8 up or from −8 down
[3] = fission yeast growth modulation, primary screen, strain 972, OD600, 24 h, no modulator (AID 1090);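 note: basal condition with compound alone and no growth modifier present; test concentration not given here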; conditions: S. pombe 972 growth, higher = more signal, called active from +8 up or from −8 down
[4] = S. cerevisiae growth modulation with rapamycin, primary screen, strain BY4716, OD600, 96 h (AID 1091); conditions: higher = more signal, called active from +8 up or from −8 down; note: test concentration not given here
[5] = molecular target: Torsin-1A-interacting protein 2 (Homo sapiens) (UniProt Q8NFQ8); assay: LULL1 binders on small-molecule microarray, primary screen, cell lysate, human LULL1 lysate, 635/667 nm fluorescence (AID 1092); conditions: hLULL1 lysate binding, 635 nm fluorescence, higher = more signal;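 note: probe is lysate of COS7 cells overexpressing human LULL1; score merges per-feature 667 nm fluorescence with signal-to-noise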
Chain of Torsin-1A-interacting protein 2 (Homo sapiens) (Q8NFQ8 whole entry, looked up): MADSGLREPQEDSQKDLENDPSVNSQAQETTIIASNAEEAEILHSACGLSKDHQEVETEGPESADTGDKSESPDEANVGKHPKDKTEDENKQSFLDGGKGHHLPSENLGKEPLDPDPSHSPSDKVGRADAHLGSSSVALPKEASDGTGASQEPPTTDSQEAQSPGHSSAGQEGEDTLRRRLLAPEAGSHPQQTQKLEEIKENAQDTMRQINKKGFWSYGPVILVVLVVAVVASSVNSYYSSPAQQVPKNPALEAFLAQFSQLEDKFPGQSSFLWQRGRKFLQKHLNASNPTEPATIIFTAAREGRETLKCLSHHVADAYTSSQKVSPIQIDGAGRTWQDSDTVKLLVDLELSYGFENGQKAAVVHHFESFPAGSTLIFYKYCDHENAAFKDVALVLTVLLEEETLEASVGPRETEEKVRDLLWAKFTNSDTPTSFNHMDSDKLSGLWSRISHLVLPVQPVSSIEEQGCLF

[6] = E. coli growth modulation, two-sided OD650, primary screen, E. coli filamentation project, strain DRC41, 24 h (AID 1093); conditions: OD650, 24 h, higher = more signal, called active from +8 up or from −8 down;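 note: MC1000 strain lacking acrAB efflux and sulA so SOS filamentation is blocked; test concentration not given here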
[7] = small-molecule microarray binders of probe aLefty2, primary screen, biochemical, biotinylated probe, 635/667 nm fluorescence (AID 1094); conditions: higher = more signal;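 note: score merges spot fluorescence near 667 nm with spot signal-to-noise ratio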
[8] = system: Noggin (protein binding on small-molecule microarray); assay: Noggin binders on small-molecule microarray, primary screen, biochemical, 635/667 nm fluorescence (AID 1095); conditions: 635 nm fluorescence, higher = more signal;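 note: score merges 667 nm feature fluorescence with signal to noise over triplicate slides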
[9] = molecular target: Neurogenic locus notch homolog protein 3 (Homo sapiens) (UniProt Q9UM47); assay: NOTCH3 binders on small-molecule microarray, primary screen, biochemical, 635/667 nm fluorescence (AID 1096); conditions: NOTCH3 binding, 635 nm fluorescence, higher = more signal
Chain of Neurogenic locus notch homolog protein 3 (Homo sapiens) (Q9UM47 whole entry, looked up): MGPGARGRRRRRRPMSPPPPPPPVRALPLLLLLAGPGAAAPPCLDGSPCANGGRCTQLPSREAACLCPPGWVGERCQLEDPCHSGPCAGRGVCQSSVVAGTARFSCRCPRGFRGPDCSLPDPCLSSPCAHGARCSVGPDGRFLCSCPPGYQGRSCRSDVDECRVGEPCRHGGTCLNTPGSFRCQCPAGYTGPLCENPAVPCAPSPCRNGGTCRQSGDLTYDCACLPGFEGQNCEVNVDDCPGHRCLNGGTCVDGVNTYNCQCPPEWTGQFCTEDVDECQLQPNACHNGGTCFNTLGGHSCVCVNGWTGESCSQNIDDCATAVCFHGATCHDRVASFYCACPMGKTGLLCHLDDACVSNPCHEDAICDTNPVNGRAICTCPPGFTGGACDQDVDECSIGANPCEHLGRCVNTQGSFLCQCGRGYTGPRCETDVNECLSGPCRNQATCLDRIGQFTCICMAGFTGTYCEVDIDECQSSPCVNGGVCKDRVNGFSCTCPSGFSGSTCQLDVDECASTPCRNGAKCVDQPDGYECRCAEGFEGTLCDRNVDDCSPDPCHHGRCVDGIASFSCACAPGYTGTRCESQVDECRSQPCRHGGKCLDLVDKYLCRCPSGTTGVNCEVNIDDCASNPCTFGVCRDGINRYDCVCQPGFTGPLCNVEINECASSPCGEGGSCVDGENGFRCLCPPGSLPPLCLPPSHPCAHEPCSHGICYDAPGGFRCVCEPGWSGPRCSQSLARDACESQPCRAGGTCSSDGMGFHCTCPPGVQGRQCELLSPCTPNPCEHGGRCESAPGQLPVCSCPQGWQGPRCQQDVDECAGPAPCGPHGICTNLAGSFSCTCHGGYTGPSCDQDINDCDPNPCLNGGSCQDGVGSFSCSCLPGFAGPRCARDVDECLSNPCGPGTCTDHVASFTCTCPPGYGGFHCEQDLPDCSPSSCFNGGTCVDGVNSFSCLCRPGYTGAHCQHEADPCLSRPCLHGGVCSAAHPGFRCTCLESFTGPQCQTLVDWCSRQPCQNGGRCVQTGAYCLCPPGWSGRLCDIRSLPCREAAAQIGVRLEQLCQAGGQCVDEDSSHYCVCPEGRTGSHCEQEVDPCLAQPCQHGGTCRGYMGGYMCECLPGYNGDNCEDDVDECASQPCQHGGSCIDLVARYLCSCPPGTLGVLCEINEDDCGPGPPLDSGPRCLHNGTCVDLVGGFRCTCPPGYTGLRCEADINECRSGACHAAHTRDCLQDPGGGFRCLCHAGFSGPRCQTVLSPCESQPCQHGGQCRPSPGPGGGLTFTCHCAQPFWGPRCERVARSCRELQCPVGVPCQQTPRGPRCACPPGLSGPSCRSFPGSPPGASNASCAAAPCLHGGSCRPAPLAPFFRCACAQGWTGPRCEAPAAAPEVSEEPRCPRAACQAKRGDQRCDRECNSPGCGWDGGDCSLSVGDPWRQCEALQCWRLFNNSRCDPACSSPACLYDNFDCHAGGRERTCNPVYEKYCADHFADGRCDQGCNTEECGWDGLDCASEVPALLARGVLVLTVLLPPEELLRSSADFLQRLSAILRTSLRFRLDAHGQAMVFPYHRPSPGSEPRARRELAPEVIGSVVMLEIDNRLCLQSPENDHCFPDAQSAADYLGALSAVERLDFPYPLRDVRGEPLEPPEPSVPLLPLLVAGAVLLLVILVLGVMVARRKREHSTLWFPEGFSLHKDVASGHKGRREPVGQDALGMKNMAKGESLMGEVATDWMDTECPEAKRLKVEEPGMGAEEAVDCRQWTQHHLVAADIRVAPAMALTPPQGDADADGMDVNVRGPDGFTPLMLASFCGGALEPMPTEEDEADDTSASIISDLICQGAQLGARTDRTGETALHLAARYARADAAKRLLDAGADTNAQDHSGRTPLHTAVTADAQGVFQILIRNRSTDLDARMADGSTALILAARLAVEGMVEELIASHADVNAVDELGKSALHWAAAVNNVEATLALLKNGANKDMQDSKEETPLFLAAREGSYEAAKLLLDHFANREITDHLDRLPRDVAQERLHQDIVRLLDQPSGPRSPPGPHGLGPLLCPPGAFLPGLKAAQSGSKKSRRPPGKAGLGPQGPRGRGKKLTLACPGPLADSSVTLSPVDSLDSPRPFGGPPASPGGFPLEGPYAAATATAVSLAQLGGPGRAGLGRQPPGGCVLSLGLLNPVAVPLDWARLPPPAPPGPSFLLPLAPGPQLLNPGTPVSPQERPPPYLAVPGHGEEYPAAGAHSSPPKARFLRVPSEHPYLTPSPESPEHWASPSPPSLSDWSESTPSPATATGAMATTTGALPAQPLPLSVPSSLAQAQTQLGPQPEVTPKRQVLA

[10] = small-molecule microarray binders of probe aEGFR, primary screen, biochemical, biotinylated probe, 635/667 nm fluorescence (AID 1097); conditions: higher = more signal;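 note: probe is a biotinylated anti-EGFR antibody binding compounds printed on slides; score combines fluorescence near 667 nm and signal to noise of each spot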
[11] = system: Plasmodium falciparum Sir2 (PF13_0152, Sir2A); assay: pfSir2 binders on small-molecule microarrays, primary screen, biochemical, small-molecule microarray, 635 nm fluorescence (AID 1098); conditions: small-molecule microarray binding, fluorescence 635 nm; higher = more signal;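 note: score merges spot fluorescence intensity with its signal-to-noise ratio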
[12] = small-molecule microarray binders of probe aDKK1, primary screen, biochemical, biotinylated probe, 635/667 nm fluorescence (AID 1099); conditions: higher = more signal;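 note: score merges 667nm spot fluorescence with signal to noise across triplicate slides; reference of the scale not given here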
[13] = small-molecule microarray binders of probe aCHRDL2, primary screen, biochemical, biotinylated probe, 635/667 nm fluorescence (AID 1100); conditions: higher = more signal
[14] = splicing luciferase reporter signal modulators, primary screen, spliceosome inhibition project, cell-based, HEK293, splice +/- reporter (AID 1101); conditions: luminescence, 24 h, higher = more signal, called active from +8 up or from −8 down;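 note: HEK293 cells carrying a splicing-competent luciferase reporter gene; test concentration not given here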
[15] = molecular target: Fibroblast growth factor 10 (Homo sapiens) (UniProt O15520); assay: FGF10 binders on small-molecule microarrays, primary screen, biochemical, small-molecule microarray, 635 nm fluorescence (AID 1102); conditions: FGF10 binding, fluorescence 635 nm, higher = more signal
Chain of Fibroblast growth factor 10 (Homo sapiens) (O15520 whole entry, looked up): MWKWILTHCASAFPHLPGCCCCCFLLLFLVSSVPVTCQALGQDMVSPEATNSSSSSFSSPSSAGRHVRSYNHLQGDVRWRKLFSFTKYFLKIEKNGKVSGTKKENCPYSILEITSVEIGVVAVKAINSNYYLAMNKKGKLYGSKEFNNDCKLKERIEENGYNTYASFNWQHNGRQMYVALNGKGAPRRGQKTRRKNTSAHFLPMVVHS

[16] = system: glycogen synthase kinase-3 (GSK3A per assay name; protocol says GSK3B); assay: GSK3 binders on small-molecule microarrays, primary screen, biochemical, small-molecule microarray, 635 nm fluorescence, GSK3A (AID 1103); conditions: small-molecule microarray binding, fluorescence 635 nm; higher = more signal; note: the record names both GSK3A and GSK3B
[17] = molecular target: Epidermal growth factor receptor (Homo sapiens) (UniProt P00533); assay: EGFR binders on small-molecule microarrays, primary screen, biochemical, small-molecule microarray, 635 nm fluorescence (AID 1104); conditions: EGFR binding, higher = more signal;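 note: score merges 667 nm emission intensity with spot signal to noise over triplicate slides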
Chain of Epidermal growth factor receptor (Homo sapiens) (P00533 whole entry, looked up): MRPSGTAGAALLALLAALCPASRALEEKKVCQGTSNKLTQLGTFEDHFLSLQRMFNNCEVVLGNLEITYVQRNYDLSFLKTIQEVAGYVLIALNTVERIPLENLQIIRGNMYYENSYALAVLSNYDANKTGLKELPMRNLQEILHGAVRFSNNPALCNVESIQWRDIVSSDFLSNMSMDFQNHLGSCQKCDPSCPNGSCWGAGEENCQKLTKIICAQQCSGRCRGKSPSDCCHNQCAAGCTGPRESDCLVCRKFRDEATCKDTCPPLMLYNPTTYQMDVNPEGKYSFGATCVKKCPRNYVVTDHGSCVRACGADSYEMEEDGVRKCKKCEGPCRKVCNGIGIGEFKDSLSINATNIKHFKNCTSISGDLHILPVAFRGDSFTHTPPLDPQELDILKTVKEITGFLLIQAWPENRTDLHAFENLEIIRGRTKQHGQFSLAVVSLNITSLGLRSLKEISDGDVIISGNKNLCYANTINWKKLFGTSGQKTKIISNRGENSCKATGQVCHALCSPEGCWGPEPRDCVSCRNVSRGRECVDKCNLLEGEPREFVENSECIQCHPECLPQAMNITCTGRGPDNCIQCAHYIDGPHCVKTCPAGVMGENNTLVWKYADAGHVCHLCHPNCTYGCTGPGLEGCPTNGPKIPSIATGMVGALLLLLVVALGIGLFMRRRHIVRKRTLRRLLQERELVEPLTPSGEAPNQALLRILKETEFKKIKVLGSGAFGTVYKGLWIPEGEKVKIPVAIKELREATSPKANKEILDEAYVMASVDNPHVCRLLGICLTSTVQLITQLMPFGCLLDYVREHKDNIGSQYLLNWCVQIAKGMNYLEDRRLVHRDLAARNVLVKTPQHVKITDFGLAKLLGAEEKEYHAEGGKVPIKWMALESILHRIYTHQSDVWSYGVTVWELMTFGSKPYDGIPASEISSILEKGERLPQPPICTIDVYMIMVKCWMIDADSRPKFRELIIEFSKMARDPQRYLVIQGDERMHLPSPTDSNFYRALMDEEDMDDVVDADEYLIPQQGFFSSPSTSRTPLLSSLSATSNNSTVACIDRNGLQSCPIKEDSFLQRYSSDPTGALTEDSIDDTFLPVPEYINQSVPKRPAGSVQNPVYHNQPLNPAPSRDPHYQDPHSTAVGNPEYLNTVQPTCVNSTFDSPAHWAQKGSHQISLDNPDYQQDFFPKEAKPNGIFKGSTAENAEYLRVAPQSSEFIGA

[18] = molecular target: Follistatin-related protein 3 (Homo sapiens) (UniProt O95633); assay: FSTL3 binders on small-molecule microarrays, primary screen, biochemical, small-molecule microarray, 635 nm fluorescence (AID 1105); conditions: FSTL3 binding, higher = more signal;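 note: score merges emission near 667 nm and signal to noise per printed spot across three slides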
Chain of Follistatin-related protein 3 (Homo sapiens) (O95633 whole entry, looked up): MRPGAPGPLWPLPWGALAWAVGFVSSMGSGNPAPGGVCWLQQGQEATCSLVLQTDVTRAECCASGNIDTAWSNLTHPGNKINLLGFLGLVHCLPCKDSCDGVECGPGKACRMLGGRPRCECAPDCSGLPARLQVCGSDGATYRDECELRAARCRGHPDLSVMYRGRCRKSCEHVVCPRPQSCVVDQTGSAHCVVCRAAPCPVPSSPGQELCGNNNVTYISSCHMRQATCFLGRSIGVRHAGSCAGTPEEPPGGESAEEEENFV

[19] = molecular target: Dickkopf-related protein 1 (Homo sapiens) (UniProt O94907); assay: DKK1 binders on small-molecule microarrays, primary screen, biochemical, small-molecule microarray, 635 nm fluorescence scan (AID 1106); conditions: DKK1 binding, higher = more signal;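 note: score merges emission near 667 nm with signal to noise over three replicate slides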
Chain of Dickkopf-related protein 1 (Homo sapiens) (O94907 whole entry, looked up): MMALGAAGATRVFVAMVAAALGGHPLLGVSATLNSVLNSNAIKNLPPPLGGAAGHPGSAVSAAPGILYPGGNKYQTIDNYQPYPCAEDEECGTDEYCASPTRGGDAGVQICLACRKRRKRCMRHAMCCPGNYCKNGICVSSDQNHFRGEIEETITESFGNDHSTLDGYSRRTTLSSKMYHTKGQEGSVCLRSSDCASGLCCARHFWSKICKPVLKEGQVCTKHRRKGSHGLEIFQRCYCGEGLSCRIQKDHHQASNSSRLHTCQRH

[20] = system: Inhibin beta A chain (activin A); assay: INHBA (activin A) binders on microarrays, primary screen, biochemical, small-molecule microarray, 635 nm fluorescence scan (AID 1107); conditions: small-molecule microarray binding, higher = more signal;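 note: mouse activin A protein probed at 4.33 µg/mL on printed slides; score merges bound-protein fluorescence near 667 nm with spot signal-to-noise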

Compound | composite z-score [1] | z-score [2] | z-score [3] | z-score [4] | composite z-score [5] | z-score [6] | composite z-score [7] | composite z-score [8] | composite z-score [9] | composite z-score [10] | composite z-score [11] | composite z-score [12] | composite z-score [13] | z-score [14] | composite z-score [15] | composite z-score [16] | composite z-score [17] | composite z-score [18] | composite z-score [19] | composite z-score [20]
C[C@@H]1NC(=O)[C@@H](C)COC(=O)[C@H](C)NC(=O)[C@@H](C)COC1=O | 0.455 | -0.335 (inactive) | -0.924 (inactive) | -1.94 (inactive) | 1.03 | -0.0698 (inactive) | -0.0186 | 0.79 | -0.0611 | 0.132 | 0.429 | -0.23 | -0.0595 | -1.35 (inactive) | 0.765 | 0.642 | 0.401 | 1.15 | 0.769 | -0.772
CO[C@H]1COC(=O)CC=C[C@H](C)COC(=O)[C@@H](C)NC(=O)CC=C[C@@H]1C | 1.53 | -0.78 (inactive) | -0.809 (inactive) | -1.18 (inactive) | -1.13 | 0.0007 (inactive) | -0.289 | 1.88 | -0.222 | -0.0606 | 1.56 | -0.335 | -1.42 | -1.31 (inactive) | 0.337 | 0.913 | 1.32 | 1.47 | 1.65 | 0.872
C[C@H]1CC[C@H]2C(=O)OC(CO)CN2[C@@H]1c1ccc(Br)cc1 (stereo not given in full) | 0.14 | -0.276 (inactive) | -0.315 (inactive) | 0.603 (inactive) | -0.467 | 0.458 (inactive) | -0.236 | 0.0982 | -0.0249 | -0.145 | -0.273 | -0.28 | -0.0574 | -0.522 (inactive) | 0.0323 | -0.536 | 0.242 | -0.34 | -0.241 | 0.757
O=C1[C@H]2[C@H]3[C@H](O)[C@H](O)CC(=NOCc4ccccc4)[C@@H]3CC[C@H]2C(=O)N1C[C@@H]1CCCO1 | -0.423 | -0.857 (inactive) | 0.767 (inactive) | -0.369 (inactive) | 0.292 | 1.27 (inactive) | -0.114 | 0.228 | 0.237 | -0.0151 | 0.0048 | -0.168 | -0.21 | 0.274 (inactive) | 0.179 | -0.451 | -0.0735 | -0.304 | -0.028 | 0.164
C[C@H]1CC[C@H]2C(=O)O[C@H](COc3ccc(C(C)(C)C)cc3)CN2[C@@H]1c1ccc(Br)cc1 | 0.27 | -0.364 (inactive) | -0.725 (inactive) | 0.474 (inactive) | 0.55 | -0.535 (inactive) | 0.0056 | -0.0084 | -0.164 | -0.143 | 0.926 | -0.143 | -0.0663 | 0.134 (inactive) | 0.0311 | 0.102 | -0.0022 | -0.156 | -0.189 | 0.0563
CC(C)=CCCC(C)=CCON=C1C[C@@H](O)[C@@H](O)[C@@H]2[C@@H]3C(=O)N(Cc4ccccc4)C(=O)[C@@H]3CC[C@H]12 | 1.06 | -0.574 (inactive) | -1.58 (inactive) | -1.29 (inactive) | 1.94 | -0.128 (inactive) | -0.236 | 0.608 | 0.811 | -0.034 | 0.639 | -0.21 | -0.659 | -1.83 (inactive) | 0.932 | 1.12 | 0.611 | 1.14 | -0.523 | 1.11
CCOC(=O)[C@H](Cc1ccccc1)NC(=O)CCC1CC(OC(=O)NCc2cccc3ccccc23)CC2(CCCC(COC(=O)NCc3cccc(C(F)(F)F)c3)O2)O1 (stereo not given in full) | 0.176 | 0.655 (inactive) | 0.611 (inactive) | 1.67 (inactive) | 1.48 | -0.353 (inactive) | -0.217 | 0.0178 | 0.212 | -0.114 | 0.532 | -0.181 | -0.172 | -0.247 (inactive) | 0.152 | -0.189 | -0.185 | -0.278 | 0.025 | -0.151
CO[C@@H]1COC(=O)CC=C[C@@H](C)[C@@H]2C=C[C@H](O)[C@@H](COC(=O)CC=C[C@H]1C)O2 | 1.56 | -0.48 (inactive) | -0.636 (inactive) | -0.922 (inactive) | -0.664 | 0.713 (inactive) | -0.123 | 1.47 | 0.276 | 0.0651 | 0.643 | -0.438 | -1.25 | -0.383 (inactive) | 0.602 | 1.02 | 1.2 | 1.52 | 1.66 | 1.73
CCN1C(=O)[C@H]2[C@H]3[C@H](O)[C@H](O)CC(=NO[C@@H](C)c4cn([C@H](CO)Cc5ccccc5)nn4)[C@@H]3CC[C@H]2C1=O | 1.14 | 0.149 (inactive) | 0.718 (inactive) | 0.726 (inactive) | 1.28 | 0.194 (inactive) | -0.264 | 0.387 | 0.988 | 0.0346 | 0.774 | 0.262 | -0.426 | 0.358 (inactive) | 0.792 | 0.92 | 0.182 | 1.14 | 0.692 | -1.1
O=c1n(Cc2cc3c(cc2Cl)OCO3)c(=O)n2n1CC[C@@H]1C(=NOCc3ccccc3)[C@H]3O[C@H]3[C@@H](O)[C@@H]12 | 0.499 | -1.97 (inactive) | -1.25 (inactive) | -0.756 (inactive) | -0.056 | -0.363 (inactive) | -0.0963 | 0.498 | 0.68 | -0.0371 | 0.172 | 0.87 | -0.546 | -1 (inactive) | 0.531 | 0.432 | 0.452 | 0.587 | 0.669 | 0.111
